A selection: hits, their analogues and other compounds. The true share with any hit is near 14%.
Marburg entry inh = blocks Marburg virus binding to or entry into cells | Marburg virus pseudotyped entry inhibition, cell reporter | Potency, µM (doses to about 37.8 µM), without a hit: top-dose activity change, negative = inhibition, usual class: inhibitors | 300,000 tested, 1.8% active | AID 540276; calls by dose curve; tested in HEK293 cells; further: potency means the concentration at half of the fitted maximal effect
Pf growth 48h = inhibits P. falciparum growth in the first generation, 48 h; P. falciparum luciferase growth in erythrocytes, 48 h; Potency, µM (top dose mostly 28.7 µM), for inactives: at the highest dose activity change, negative = inhibition, hits mostly inhibitors; 310,000 tested, 5.9% active; further: potency means the concentration at half of the fitted maximal effect
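Luciferase-expressing parasites in RBCs, 2% Hct / 0.1% parasitemia final; RPMI 1640 + 0.5% Albumax; 37 C, 5% CO2, one generation; luminescence read-out, lower signal = inhibition.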
HCMV antiviral = human cytomegalovirus inhibition | HFF cells, HCMV-luciferase reporter, 72 h; active compounds read low | activity change, negative = inhibition, % at 57.5 µM | 410,000 tested, 4.5% active | AID 1259415; in the data active means activity change below about -60%; inconclusive means no clear call, values can overlap the other calls; inactive means above about -39%
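Cell-based, HFFs, 1000 cells/well, 16 h 37C; cpds in DMSO + HCMV-luc, MOI 1 PFU/cell; 72 h 37C; OneGlo luminescence after 5 min RT; norm. to buffer vs Salinomycin 10uM.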
Pf growth 96h = inhibits malaria parasite growth, 96 h | P. falciparum luciferase reporter growth, 96 h | Potency, µM (doses to about 28.7 µM), for the others: at the highest dose activity change, negative = inhibition, actives largely listed as inhibitors | 320,000 tested, 6.9% active; further: potency means the concentration at half of the fitted maximal effect
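Two parasite generations (96 h, 37 C, 5% CO2) of compound exposure in infected erythrocytes (0.05% parasitemia, 2% hematocrit). Luciferase-reporter P. falciparum; decreased luminescence indicates inhibited growth, aimed at apicoplast-acting delayed death.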
Lassa entry inh = inhibitors of Lassa virus binding or cell entry. Lassa virus pseudotype entry inhibition, cell reporter. Potency, µM (doses to about 37.9 µM), for the others: at the top dose activity change, negative = inhibition, hits mostly inhibitors. 300,000 tested, 1.2% active; calls by dose curve; tested in HEK293 cells; further: potency means the concentration at half of the fitted maximal effect; nearly all actives have a fitted effect of over 50% in size
HCV inhibitor = inhibitors of hepatitis C virus infection | 340,000 tested, 3.4% active | Huh7.5.1 HCVcc-Cre infection, luciferase reporter, 44 h | Potency, µM (top dose mostly 41.8 µM), inactives show top-dose activity change, negative = inhibition, usual class: inhibitors | AID 651820; further: potency means the concentration at half of the fitted maximal effect
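Infectious HCVcc-Cre (~0.5 moi) was added to cells just after compound, with cells seeded 4 h earlier at 1,000 per well. Luciferase activity after 44 h culture reported infection; substrate was incubated 15 min at room temperature before reading.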
* = called active by the depositor; i = inactive; ? = inconclusive; · = not tested or not shown; [ ] = another dose, or the depositor's remark. Unless noted, the call rests on the fitted dose curve; in most records, active means well fitted inhibition curve with a large enough effect; inconclusive means small, poorly fitted or top-dose-only effect, or another doubt; inactive means no such curve, though single readings can be large or run the other way. On the % scale 0 is the no-effect control and ±100 the full control effect.

SMILES | Marburg entry inh | Pf growth 48h | HCMV antiviral | Pf growth 96h | Lassa entry inh | HCV inhibitor
O=C(c1ccco1)N1CCN(Cc2nnc(-c3cccc(Br)c3)o2)CC1 | 8.7%[46.1 µM] | 5.3% | 0.1 | -4.3% | -26.0% | 10.0%
CCC/C=C(\CCC)C(NS(=O)(=O)c1ccc(C(F)(F)F)cc1)c1ccccc1 (centres undefined) | -43.7% | 9.28µM* | · | 7.38µM* | -10.4% | -0.7%[8.37 µM]
CCN(CC)S(=O)(=O)c1cccc(NC(=O)c2cncc(Br)c2)c1 | · | ? | -3.6 | -67.4% | · | ?
Cc1ccc(-c2csc(N(CCCN3CCOCC3)C(=O)c3ccco3)n2)cc1 | ? | ? | -6.1 | 0.4% | ? | 11.2µM*
CCOc1ncccc1C(=O)Nc1cc(S(=O)(=O)N2CCCCC2)ccc1OC | -2.3%[46.1 µM] | ? | 8.4 | ? | -16.8% | -16.7%
C=CCN1[C@@H](CC(C)C)COc2cccc(NCCCN3CCOCC3)c2S1(=O)=O | · | · | -18.8 | · | · | ·
CCCn1c(SCC(=O)N2c3ccccc3CCc3ccccc32)nc2c1c(=O)n(C)c(=O)n2C | -20.9% | 14.7µM* | 26.7 | i | -6.3% | ?
O=C(Nc1ccccc1)c1ccc(CN2CCc3ccccc3C2)cc1 | ? | -15.2% | -67.1* | 39.4% | -2.8%[46.1 µM] | ?
Cn1c(=O)c2c(nc(Oc3ccccc3Cl)n2C)n(C)c1=O | 15.8%[46.1 µM] | -10.1% | -79.3* | -7.2% | 18.7%[46.1 µM] | 1.4%
COCCN(CCOC)c1cc(C)c(C#N)c2nc3ccccc3n12 | 3.9%[46.1 µM] | ? | 22.4 | 10.4µM* | -1.6% | -25.3%
CC(=O)NC(c1cccc(F)c1)c1nc(-c2csc3ccccc23)cs1 (centres undefined) | · | · | -1.3 | · | · | ·
CCOc1ccccc1C(=O)N(Cc1ccco1)Cc1ccco1 | -9.8%[46.1 µM] | · | ? | · | 4.6%[46.1 µM] | ·
O=c1c2oc3ccccc3c2ncn1Cc1ccc(Br)cc1 | · | · | 14.2 | · | -0.2%[46.1 µM] | ·
O=C(NCC1CCCO1)c1cnc(Cl)c(Cl)c1 (centres undefined) | ? | ? | -4.4 | 5.0% | -10.8%[46.1 µM] | 2.8%
Cn1c(=S)[nH]c2cccnc21 | 2.4% | 15.0% | 25.7 | 8.28µM* | -8.5% | 0.1%
C/C(=N\NC(=O)c1ccc(N/N=C(\C)c2ccncc2)cc1)c1ccncc1 | 1µM* | -3.5% | -39.3 | ? | -2.6%[46.1 µM] | ?
COc1ccc(S(=O)(=O)N2CCCc3ccccc32)cc1OC | · | 11.7µM* | ? | 57.3% | · | 3.4%
CC1CN(C(=O)CN2C(=O)NC3(CCCCCC3)C2=O)CC(C)O1 (centres undefined) | 0.5% | 4.7% | 8.5 | 21.3% | -18.8% | 9.5%
COc1cc(/C=C2/NC(=O)N(Cc3ccccc3F)C2=O)cc(OC)c1O | 1.0%[46.1 µM] | -17.1% | -32.5 | -16.8% | ? | -17.0%
CC(=O)N1CCCc2cc(S(=O)(=O)N3CCCCC3)ccc21 | · | · | 4.1 | · | -0.2%[46.1 µM] | ·
CCC(C)c1ccccc1NC(=O)COC(=O)C1=NN(c2ccccc2)C(=O)CC1 (centres undefined) | 22.2% | · | ? | · | ? | 12.3%
C=CCn1c(SCC(=O)NC(=O)c2cccn2C)nc2ccccc2c1=O | -6.9%[46.1 µM] | 3.7µM* | -24.5 | 10.0% | -11.4% | ?
O=C(CCNS(=O)(=O)c1ccc(Br)cc1)NC1CCC(O)CC1 (centres undefined) | · | -2.7% | 0.4 | 5.4% | · | 8.7%
CCCn1c(SCC(=O)Nc2cccc(Cl)c2Cl)n[nH]c1=O | -16.4% | -4.9% | -31.9 | -29.5% | 2.0% | 25.1%
COC(=O)c1ccc(N=C2S/C(=C\c3cc(C)n(-c4cccnc4)c3C)C(=O)N2C)cc1 | ? | ? | 0.2 | ? | ? | 3.55µM*
SMILES | Marburg entry inh | Pf growth 48h | HCMV antiviral | Pf growth 96h | Lassa entry inh | HCV inhibitor
O=C(CSc1n[nH]c(=O)n1C1CC1)Nc1ccccc1 | · | 18.6% | -3.9 | 45.1% | · | 9.7%
O=C(COc1ccccc1Cl)Nc1cc(NC(=O)COc2ccccc2Cl)cc(C(=O)O)c1 | ? | 21.2% | 11.4 | 159.1% | 8.91µM* | 11.9%
Cc1cc(C(=O)CN2C(=O)NC(C)(c3cccc(Br)c3)C2=O)c(C)n1Cc1ccco1 (centres undefined) | ? | 1.47µM* | 7.1 | 10.3% | -18.2% | ?
COc1cc(/C=N/N2C(=O)CSC2=S)cc(Br)c1O | -11.5% | 0.0% | -9.3 | 5.1% | 15.8µM* | -7.9%
O=C(CCN1C(=O)C2CC=CCC2C1=O)Nc1nccs1 (centres undefined) | · | 7.8% | -28.9 | 54.1% | · | 11.2%
Cc1cccc(NS(=O)(=O)c2ccc(C3CCCCC3)cc2)n1 | -40.3% | 9.28µM* | -5.2 | · | 1.9% | 10.8%
CC(=O)c1c(C)[nH]c(C(=O)OCC(=O)Nc2ccc(C)cc2[N+](=O)[O-])c1C | ? | 13.5% | ? | 1.1% | 3.1% | 2.82µM*
CC(=O)/C=C/c1ccc2ccccc2n1 | ? | ? | -83.7* | ? | ? | ?
CCOCCOC(=O)c1[nH]c2c(c1C)C(=O)CC(c1ccccc1)C2 (centres undefined) | ? | · | -71.0* | -1.4% | ? | ?
CCOc1ccc2[nH]c(=O)c(CN(Cc3ccco3)C(CC)c3nnnn3Cc3ccccc3)cc2c1 (centres undefined) | ? | 5.86µM* | ? | ? | ? | ?
Cc1c(NC(=S)N/N=C/C=C/c2ccccc2)c(=O)n(-c2ccccc2)n1C | -2.2%[46.1 µM] | ? | -18.1 | ? | 6.1%[46.1 µM] | 1.4%
CCCSCCCNC(=O)Cn1c(-c2cccs2)cc2ccccc21 | · | · | -9.2 | · | 1.1%[46.1 µM] | ·
CCOC(=O)N1CCc2c(sc3c2c(=O)n(-c2ccc(CC)cc2)c(=O)n3CC(=O)c2ccc(F)cc2)C1 | -6.9%[46.1 µM] | · | -0.9 | · | -1.0%[46.1 µM] | ·
O=C(NCc1ccccc1F)C1CCCN(S(=O)(=O)c2ccc(-n3cnnn3)cc2)C1 (centres undefined) | 7.5%[46.1 µM] | 13.9% | -76.7* | -6.0% | -15.5% | 3.3%
O=C(CN1C(=O)c2ccccc2C1=O)NCCc1c[nH]c2ccccc12 | 18.7% | -2.1% | -6.4 | 5.22µM* | -1.9% | 14.9%
CCCCOc1ccc(Cc2c(Cl)nc(SC)nc2N2CCOCC2)cc1 | ? | 13.1µM* | -39.2 | 45.4% | -1.6% | -25.5%
CC(C)n1cc2c(N)ncnc2n1 | -29.7% | · | -0.1 | · | 3.9% | 5.4%
CCCCCCSc1ccc([C@@H]2[C@H]3C(=O)N(C)C(=O)[C@H]3[C@]3(C(=O)OC)CCCCN23)cc1 | · | 13.1µM* | -0.4 | 11.7µM* | · | ?
O=C(Cc1ccc(NC(=O)C2CCN(C(=O)C3CCC3)CC2)cc1)Nc1cccc(C(=O)N2CCCC2)c1 | · | · | 0.0 | · | · | ?
Cc1ccc(NC2=NC(c3ccc(F)cc3)n3c(nc(C)cc3=O)N2)cc1 (centres undefined) | -4.5%[46.1 µM] | ? | 13.8 | ? | -16.5% | -0.3%
CC(=O)Nc1ccc2c(c1)nc(CCN1CCC(C)CC1)n2C | 3.3% | · | -19.4 | 10.7% | 5.7% | 12.1%
OC(COC1CCCCC1)CN1CCN(c2ccccc2)CC1 (centres undefined) | -3.0% | 23.0% | 10.4 | · | 3.5% | 1.0%
